In this test the test system is Plasmodium falciparum NF54 stage V gametocytes. Briefly: viability index relative to DMSO control (fraction); higher = less gametocyte killing. Particulars: 2.5 µM, incubation time: 72 h. The protocol:
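Broad DOS informer set and blood-stage-active DOS compounds screened in duplicate at 2.5 µM against P. falciparum NF54 stage V gametocytes with the serum-free one-step SaLSSA (1536-well): 72 h at 37 °C under low oxygen, then saponin lysis and MitoTracker Red CMXRos staining, with high-content imaging. Viability index = viable-object count divided by the plate mean of DMSO wells (0 = killed, about 1 = inactive).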

The mark [1] stands for this setting: library set: Broad Institute DOS.
[2] abbreviates: library set: Broad Institute Blood Stage.

“And” between values parts separate entries of the source, which are not always exact repeats. Identical values can stand only once. ± gives the uncertainty stated by the source. Whole data set: some 9,900 compounds, median “viability index relative to DMSO control” near 1, cut for the lowest 2% near 0.85. For the sample, the lowest values were picked, then their nearest neighbours and some compounds at random.

`O=C(NC[C@@H]1[C@@H](c2ccccc2)[C@H](CO)N1Cc1ccccn1)C1CCCC1` had a viability index under setting [1] of 1.05 ± 0.068.

For the compound `C[C@@H]1CN([C@@H](C)CO)C(=O)c2c(c3ccccc3n2C)-c2ccccc2CO[C@@H]1CN(C)S(=O)(=O)c1ccc([N+](=O)[O-])cc1`, under setting [1], the viability index came out at 0.998 ± 0.098.

As for `CN(C[C@H]1N[C@@H](CO)[C@H]1c1ccc(-c2ccc(F)cc2)cc1)C(=O)C1CCC1`, the viability index under setting [1] amounted to 0.971 ± 0.025.

Compound `O=C(C[C@H]1CC[C@@H](NC(=O)Nc2ccc(C(F)(F)F)cc2)[C@H](CO)O1)NCc1cccc(F)c1` showed a viability index under setting [1] of 0.953 ± 0.14.

Under setting [1], `C/C=C/c1cccc(-c2nc(C(=O)Nc3nccs3)cc3c2[C@@H](CCO)N(C(=O)NC(C)C)C3)c1` registered a viability index of 0.867 ± 0.035.

`C[C@@H]1CN([C@@H](C)CO)C(=O)c2cccc(NC(=O)c3ccc(-c4nccs4)cc3)c2O[C@@H]1CN(C)C(=O)Nc1ccc(C(F)(F)F)cc1` gave a viability index under setting [1] of 0.556 ± 0.084.

With `COc1ccc(S(=O)(=O)N(C)C[C@@H]2OCc3ccccc3-c3c(n(C)c4ccccc34)C(=O)N([C@@H](C)CO)C[C@@H]2C)cc1`, the viability index under setting [2] was found to be 0.936 ± 0.044.

Under setting [1], `COC(=O)C[C@@H]1CC[C@H]2[C@@H](COc3ccc(NS(=O)(=O)c4ccc(C)cc4)cc3C(=O)N2C)O1` had a viability index of 1.07 ± 0.083.

On to `COc1ccc(S(=O)(=O)Nc2ccc3c(c2)[C@H]2C[C@H](CC(=O)N(C)C)O[C@@H](CO)[C@H]2O3)cc1`, for which, under setting [1], the viability index stood at 1.11 ± 0.014.

`C[C@@H]1CN([C@@H](C)CO)C(=O)c2ccccc2-c2ccccc2CO[C@@H]1CN(C)Cc1ccc(Oc2ccccc2)cc1` registered a viability index under setting [1] of 0.871 ± 0.0091.

The compound `O=C(NCC[C@@H]1CC[C@@H](NS(=O)(=O)Cc2ccccc2)[C@@H](CO)O1)C1CCCCC1` registered a viability index under setting [1] of 0.968 ± 0.15.

As for `C/C=C/c1ccc2c(c1)[C@@H]1[C@@H](CCN1C(=O)C1CCCC1)[C@H](CO)N2`, the viability index under setting [1] is 1.06 ± 0.045.

The compound `Cc1ccc(-c2ccccc2[C@H]2[C@@H](C#N)N(c3ncc(-c4ccccc4)s3)[C@H]2CO)cc1` showed a viability index under setting [1] of 0.985 ± 0.14.

As for `Cc1ccc(S(=O)(=O)Nc2ccc3c(c2)C(=O)N([C@@H](C)CO)C[C@@H](C)[C@@H](CN(C)Cc2ccc(C(F)(F)F)cc2)O3)cc1`, under setting [1], the viability index was found to be 1.04 ± 0.07.

For the compound `C[C@@H]1CCCCO[C@@H](CN(C)C(=O)Nc2cccc3ccccc23)[C@H](C)CN([C@@H](C)CO)C(=O)c2cc(NC(=O)CCC(F)(F)F)ccc2O1`, the viability index under setting [1] was 1 ± 0.061.

Consider `O=C(Nc1ccccc1F)N1CCCCN2[C@H](CO)[C@@H](c3ccc(/C=C/c4ccccc4)cc3)[C@@H]2C1`, for which, under setting [1], the viability index worked out at 0.961 ± 0.019.

Compound `C[C@@H]1CN([C@@H](C)CO)C(=O)c2ccccc2-c2ccccc2CO[C@@H]1CN(C)Cc1cccnc1` had a viability index under setting [1] of 1.049 ± 0.005.

`CN1C[C@@H](O)COC[C@H]2O[C@H](CC(=O)NC3CCCC3)CC[C@@H]21`: under setting [1], the viability index came out at 1.05 ± 0.064.

The compound `N#Cc1cccc(-c2ccc([C@@H]3[C@@H](CO)N4CCCCN(Cc5ccccc5F)C[C@H]34)cc2)c1` displayed a viability index under setting [1] of 0.889 ± 0.028.

`COc1ccc(NC(=O)N(C)C[C@@H]2Oc3c(NC(=O)CCCCCC(=O)Nc4ccccc4N)cccc3C(=O)N([C@@H](C)CO)C[C@H]2C)cc1`: the viability index under setting [1] was 1.07 ± 0.091.

Regarding `Cc1ccc(S(=O)(=O)N2CC[C@@H]3[C@H](CO)Nc4ccc(-c5cccc(C(=O)N(C)C)c5)cc4[C@@H]32)cc1`, under setting [1], the viability index was found to be 0.77 ± 0.034.

Turning to `C[C@H](CO)N1C[C@H](C)[C@@H](CN(C)C(=O)Nc2cccc(Cl)c2Cl)OCc2ccccc2-c2ccccc2C1=O`, under setting [1], the viability index was found to be 0.845 ± 0.043.

`Cc1cccc(-c2ccc([C@@H]3[C@@H]4CN(C(=O)c5ccncc5)C[C@H]3N4)cc2)c1` showed a viability index under setting [1] of 1.09 ± 0.12.

As to `O=C(C[C@H]1CC[C@@H]2[C@H](COC[C@H](O)CN2Cc2ccc(C(F)(F)F)cc2)O1)N1CCc2ccccc2C1`, the viability index under setting [1] was 0.846 ± 0.011.

Turning to `Cc1ccc(OC(=O)N(C)C[C@@H]2OCc3ccccc3-c3ccccc3C(=O)N([C@H](C)CO)C[C@H]2C)cc1`, the viability index under setting [1] was 0.834 ± 0.091.

`COC(=O)C[C@@H]1CC[C@@H]2[C@@H](COc3ccc(NC(=O)c4ccc(C(F)(F)F)cc4)cc3C(=O)N2C)O1` gave a viability index under setting [1] of 1.13 ± 0.065.

On to `CCCNC(=O)Nc1ccc2c(c1)OC[C@@H](C)N(C(=O)C1CCOCC1)C[C@H](C)[C@H](OC)CN(C)C2=O`, for which the viability index under setting [1] turned out to be 0.996 ± 0.052.

For the compound `Cc1noc(C)c1NC(=O)N(C)C[C@@H]1Oc2cc(C#CCN(C)C)ccc2S(=O)(=O)N([C@@H](C)CO)C[C@H]1C`, the viability index under setting [1] was determined as 0.947 ± 0.18.

For `NCC[C@H]1CC[C@H](NS(=O)(=O)c2ccc(Cl)cc2)[C@H](CO)O1`, under setting [1], the viability index is 0.803 and 1.11.

Turning to `NCC[C@@H]1CC[C@@H](NS(=O)(=O)c2ccc(Cl)cc2)[C@@H](CO)O1`, under setting [1], the viability index was 1.02 and 1.13.

As to `CCN(C[C@@H]1N[C@@H](CO)[C@H]1c1ccc(-c2ccc(F)cc2)cc1)C(=O)CN(C)C`, the viability index under setting [1] was determined as 0.711 ± 0.021.

Under setting [1], `Cc1ccc(S(=O)(=O)N[C@H]2CC[C@@H](CC(=O)NCc3ccncn3)O[C@@H]2CO)cc1` showed a viability index of 1.01 ± 0.11.

The compound `Cc1ccccc1-c1ccc2c(c1)O[C@H](CN(C)C(=O)Nc1ccc(C(F)(F)F)cc1)[C@H](C)CN([C@H](C)CO)S2(=O)=O` came in with a viability index under setting [1] of 0.988 ± 0.082.

With `O=C(C1CCCCC1)N1[C@H](CO)[C@@H](c2ccccc2)C12CN(Cc1cccc(Cl)c1)C2`, under setting [2], the viability index amounted to 0.748 ± 0.048.

Under setting [1], `Cc1noc(C)c1S(=O)(=O)N(C)C[C@H]1OCc2ccccc2-c2c(n(C)c3ccccc23)C(=O)N([C@H](C)CO)C[C@H]1C` showed a viability index of 0.948 ± 0.025.

Under setting [1], `C[C@H]1CN([C@@H](C)CO)C(=O)c2cc(NS(=O)(=O)c3cn(C)cn3)ccc2O[C@@H]1CN(C)C(=O)Nc1cccc2ccccc12` had a viability index of 0.954 ± 0.24.

Source of the values: the supplement of paper PMC4723716.
